Slope and inhibition data for 40 compounds are collected here from PubChem BioAssay.

The source made the active and inactive calls.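 How the source made its calls, unless noted: active means fluorescence slope after compound addition differing from the mean of all screened samples at 99.7% confidence, in either direction; inactive means the rest.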

As a reminder, the inhibition is the relative decrease from the control value, in per cent.

For one assay, the target named is Alpha-2C adrenergic receptor (Homo sapiens) (UniProt P18825). Kind of assay: modulators of alpha2C/GIRK thallium flux, primary screen, cell-based, HEK293 alpha2C/GIRK1/2 (AID 624).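 Further: slope of fluorescence ratio to pre-addition baseline per second over 15 to 24 s.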 To be noted: thallium flux BTC fluorescence, at 10 µM, actives lie on both sides.
Sequence of Alpha-2C adrenergic receptor (Homo sapiens) (P18825 whole entry, looked up): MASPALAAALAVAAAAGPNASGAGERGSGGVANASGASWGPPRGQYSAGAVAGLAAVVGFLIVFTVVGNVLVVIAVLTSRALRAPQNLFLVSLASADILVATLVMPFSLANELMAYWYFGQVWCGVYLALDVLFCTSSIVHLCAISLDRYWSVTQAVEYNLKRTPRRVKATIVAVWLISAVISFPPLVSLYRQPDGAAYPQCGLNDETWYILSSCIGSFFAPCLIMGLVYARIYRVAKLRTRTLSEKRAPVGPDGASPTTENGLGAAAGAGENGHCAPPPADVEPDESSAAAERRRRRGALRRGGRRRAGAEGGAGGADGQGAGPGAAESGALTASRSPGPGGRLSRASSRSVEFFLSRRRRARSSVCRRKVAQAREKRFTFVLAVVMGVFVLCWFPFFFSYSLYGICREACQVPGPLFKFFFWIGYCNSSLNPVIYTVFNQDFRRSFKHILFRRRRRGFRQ
As for `CCN(C(C)=O)c1nnc(CSc2nc3ccccc3s2)s1`, the slope is 0.00523 (inactive).

With `CC(=O)NC1(C(F)(F)F)NC(=O)N(CC(C)C)C1=O` (stereo not given), the slope was 0.00596 (inactive).

Regarding `CCOc1ccc2nc(Nc3nc4c(c(=O)[nH]3)CCC4)nc(C)c2c1`, the slope is 0.00628 (inactive).

Regarding `CCOC(=O)N1CCC(NC(=O)CCC(=O)N2CC(C)Oc3ccc(Cl)cc32)CC1` (stereo not given), the slope was 0.00486 (inactive).

Regarding `Cc1ccccc1C(=O)NC1CCN(Cc2nnnn2Cc2ccccc2)CC1`, the slope was 0.00483 (inactive).

Take `Cc1ccc2c(c1)CCCN2C(=O)C1CCCO1` (stereo not given): the slope is 0.00423 (inactive).

For the compound `CCCCc1ccc(NC(=O)C2CCCO2)cc1` (stereo not given), the slope is 0.00635 (inactive).

For the compound `CC(=O)c1cccc(NC(=O)NCc2ccccn2)c1`, the slope was 0.00223 (inactive).

In the case of `Cc1ccc(OC(=O)CCC(=O)OCCCC(F)(F)C(F)(F)F)cc1`, the slope is 0.00733 (inactive).

As for `O=C(CSc1nc2ccccc2o1)NC(=O)NCc1ccco1`, the slope is 0.00371 (inactive).

For the compound `Cc1ccccc1CN1CCN(C(=O)c2cccc(F)c2)CC1`, the slope is 0.00429 (inactive).

Consider `CCOC(=O)C1=C(C)NC(=O)NC1c1ccc(Br)s1` (stereo not given), for which the slope was 0.00543 (inactive).

As to `COc1cccc(C(=O)n2cnnc2N)c1OC`, the slope was 0.00713 (inactive).

For the compound `CN(C)S(=O)(=O)c1ccc(S(=O)(=O)N(Cc2ccco2)Cc2ccccc2Cl)cc1`, the slope is 0.00696 (inactive).

Regarding `CCOc1ccc(S(=O)(=O)Nc2cccc(Cl)c2)cc1`, the slope was 0.00349 (inactive).

Take `CN(C)CCCN1C(=O)c2oc3ccc(Cl)cc3c(=O)c2C1c1cccnc1` (stereo not given): the slope was 0.00766 (inactive).

For the compound `COc1ccccc1N1CCN(Cc2nnnn2CCc2ccccc2)CC1`, the slope is 0.00514 (inactive).

In the case of `COc1ccc(-c2noc(COc3ccc(Cl)c(C)c3)n2)cc1`, the slope was 0.00784 (inactive).

Regarding `CN(CC(=O)Nc1sccc1C#N)C1CCCCC1`, the slope is 0.00552 (inactive).

With `COc1ccccc1-c1cc2nc(C)c(CCC(=O)NCc3ccco3)c(C)n2n1`, the slope is 0.00963 (inactive).

For `Cc1cc(C)c2cc3c(ccn3C3OC[C@H](O)[C@H](O)[C@H]3O)cc2n1` (stereo not given in full), the slope was 0.002 (inactive).

For the compound `CCOc1cc(NC(=O)c2ccccn2)c(OCC)cc1NC(=O)CC(C)C`, the slope is 0.00499 (inactive).

For `COc1ccc(S(=O)(=O)N(CCN2CCOCC2)Cc2cc(OC)ccc2OC)cc1`, the slope is 0.00508 (inactive).

Turning to `CC1(C)CC(=O)CC(C)(C)N1OC(=O)c1ccccn1`, the slope is 0.00619 (inactive).

As to `Nc1ccc(-n2c(N)c(C(=O)NCc3ccc4c(c3)OCO4)c3nc4ccccc4nc32)cc1`, the slope is 0.00435 (inactive).

Regarding `CC12CCC(C(=O)O)(c3nc(C#N)c(C#N)nc31)C2(C)C` (stereo not given), the slope was 0.0041 (inactive).

With `CN(C)c1ccc(C(=O)OCC(=O)NC2CCCCC2)cc1`, the slope is 0.00547 (inactive).

With `CCOC(=O)N1CCN(Cc2nc3c(c(=O)[nH]c(=O)n3C)n2Cc2cc(C)ccc2C)CC1`, the slope was 0.00433 (inactive).

With `C#CC1(O)CC(C)N(C)C(C)C1` (stereo not given), the slope was 0.00632 (inactive).

For `O=C(CN(CC1CCCO1)C(=O)CCC(=O)Nc1ccccn1)NCC1CCCO1` (stereo not given), the slope was 0.00568 (inactive).

In the case of `CC(=O)c1ccc2c3c(cccc13)C(=O)N(c1c(C)nn(C)c1C)C2=O`, the slope is 0.00453 (inactive).

On to `CC(C)[C@H](NC(=O)NCc1ccc(Cl)cc1)C(=O)O`, for which the slope was 0.00337 (inactive).

As for `COc1ccc(-n2c(Cc3cccn3C)nnc2SCC(=O)Nc2cccc(Cl)c2)cc1`, the slope is 0.00706 (inactive).

As for `COC(=O)/C=c1\sc2ncnn2c1=O`, the slope was 0.00688 (inactive).

On to `COCc1nnc(NC(=O)c2ccc(NC(C)=O)cc2)s1`, for which the slope was 0.00454 (inactive).

In the case of `Cc1cc(/C=N/n2cnnc2)c(C)n1-c1cccc(Cl)c1`, the slope is 0.00449 (inactive).

As to `C=CCNC(=O)C1CC(=O)N(c2ccc(OCC(=O)Nc3ccc(OC)cc3)cc2)C1` (stereo not given), the slope is 0.00432 (inactive).

For `Cc1cc2c(cc(C(=O)OCC(=O)NCc3cccs3)n2C(C)C)o1`, the slope was 0.00376 (inactive).

With `COc1ccc(C)cc1C(=O)CCC(=O)Nc1ccccc1N1CCOCC1`, the slope was 0.00373 (inactive).

For the compound `CC(C)(C)c1ccc(-c2nnc(SCCC#N)n2C2CCCC2)cc1`, the slope is 0.00637 (inactive).

Test system in the next assay: not listed separately
The assay is described as follows: inhibitors of Sendai virus-induced IRF3 signaling, primary screen, TLR/RLR signaling modifier project, cell-based, Sendai virus stimulus, luciferase, 10K MLSCN set (AID 602276;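 active means inhibition at or above 50% at 10 µM; inactive means inhibition below 50%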;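 further: firefly luciferase from ISG56 promoter only with Renilla not read in this screen; 0% = Sendai virus plus DMSO and 100% = medium plus DMSO without virus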). To be noted: HEK293 RL24 IRF3 luciferase reporter, at 10 µM, hits give high values. (In a reporter assay the amount or activity of a reporter protein is the signal.)
For the compound `CCN(C(C)=O)c1nnc(CSc2nc3ccccc3s2)s1`, the inhibition is -76.7% (inactive).

Turning to `CC(=O)NC1(C(F)(F)F)NC(=O)N(CC(C)C)C1=O` (stereo not given), the inhibition was -14.7% (inactive).

Take `CCOc1ccc2nc(Nc3nc4c(c(=O)[nH]3)CCC4)nc(C)c2c1`: the inhibition is -19.8% (inactive).

Take `CCOC(=O)N1CCC(NC(=O)CCC(=O)N2CC(C)Oc3ccc(Cl)cc32)CC1` (stereo not given): the inhibition was 7.09% (inactive).

Turning to `Cc1ccccc1C(=O)NC1CCN(Cc2nnnn2Cc2ccccc2)CC1`, the inhibition is 7.81% (inactive).

As for `Cc1ccc2c(c1)CCCN2C(=O)C1CCCO1` (stereo not given), the inhibition was 10.7% (inactive).

Take `CCCCc1ccc(NC(=O)C2CCCO2)cc1` (stereo not given): the inhibition is -42.7% (inactive).

As to `CC(=O)c1cccc(NC(=O)NCc2ccccn2)c1`, the inhibition was -8.72% (inactive).

For `Cc1ccc(OC(=O)CCC(=O)OCCCC(F)(F)C(F)(F)F)cc1`, the inhibition is 3.53% (inactive).

Take `O=C(CSc1nc2ccccc2o1)NC(=O)NCc1ccco1`: the inhibition is -2.31% (inactive).

As to `Cc1ccccc1CN1CCN(C(=O)c2cccc(F)c2)CC1`, the inhibition is 7.31% (inactive).

On to `CCOC(=O)C1=C(C)NC(=O)NC1c1ccc(Br)s1` (stereo not given), for which the inhibition is 11.8% (inactive).

Consider `COc1cccc(C(=O)n2cnnc2N)c1OC`, for which the inhibition was 16.3% (inactive).

As to `CN(C)S(=O)(=O)c1ccc(S(=O)(=O)N(Cc2ccco2)Cc2ccccc2Cl)cc1`, the inhibition is 4.31% (inactive).

For the compound `CCOc1ccc(S(=O)(=O)Nc2cccc(Cl)c2)cc1`, the inhibition was 38.8% (inactive).

As for `CN(C)CCCN1C(=O)c2oc3ccc(Cl)cc3c(=O)c2C1c1cccnc1` (stereo not given), the inhibition was 13.5% (inactive).

For the compound `COc1ccccc1N1CCN(Cc2nnnn2CCc2ccccc2)CC1`, the inhibition is -6.87% (inactive).

In the case of `COc1ccc(-c2noc(COc3ccc(Cl)c(C)c3)n2)cc1`, the inhibition was 7.55% (inactive).

Regarding `CN(CC(=O)Nc1sccc1C#N)C1CCCCC1`, the inhibition was -14.2% (inactive).

Regarding `COc1ccccc1-c1cc2nc(C)c(CCC(=O)NCc3ccco3)c(C)n2n1`, the inhibition is 18.9% (inactive).

For `Cc1cc(C)c2cc3c(ccn3C3OC[C@H](O)[C@H](O)[C@H]3O)cc2n1` (stereo not given in full), the inhibition is 15.4% (inactive).

Take `CCOc1cc(NC(=O)c2ccccn2)c(OCC)cc1NC(=O)CC(C)C`: the inhibition was -9.2% (inactive).

`COc1ccc(S(=O)(=O)N(CCN2CCOCC2)Cc2cc(OC)ccc2OC)cc1`: the inhibition is 17.2% (inactive).

Regarding `CC1(C)CC(=O)CC(C)(C)N1OC(=O)c1ccccn1`, the inhibition is -2.81% (inactive).

In the case of `Nc1ccc(-n2c(N)c(C(=O)NCc3ccc4c(c3)OCO4)c3nc4ccccc4nc32)cc1`, the inhibition is 20.1% (inactive).

Turning to `CC12CCC(C(=O)O)(c3nc(C#N)c(C#N)nc31)C2(C)C` (stereo not given), the inhibition was 15.9% (inactive).

As for `CN(C)c1ccc(C(=O)OCC(=O)NC2CCCCC2)cc1`, the inhibition was 16.6% (inactive).

Take `CCOC(=O)N1CCN(Cc2nc3c(c(=O)[nH]c(=O)n3C)n2Cc2cc(C)ccc2C)CC1`: the inhibition is 19.2% (inactive).

In the case of `C#CC1(O)CC(C)N(C)C(C)C1` (stereo not given), the inhibition is 11% (inactive).

Take `O=C(CN(CC1CCCO1)C(=O)CCC(=O)Nc1ccccn1)NCC1CCCO1` (stereo not given): the inhibition was 13.4% (inactive).

In the case of `CC(=O)c1ccc2c3c(cccc13)C(=O)N(c1c(C)nn(C)c1C)C2=O`, the inhibition was 6.92% (inactive).

In the case of `CC(C)[C@H](NC(=O)NCc1ccc(Cl)cc1)C(=O)O`, the inhibition is 13% (inactive).

On to `COc1ccc(-n2c(Cc3cccn3C)nnc2SCC(=O)Nc2cccc(Cl)c2)cc1`, for which the inhibition was -2.83% (inactive).

For the compound `COC(=O)/C=c1\sc2ncnn2c1=O`, the inhibition is 18.3% (inactive).

For `COCc1nnc(NC(=O)c2ccc(NC(C)=O)cc2)s1`, the inhibition was -5.57% (inactive).

For `Cc1cc(/C=N/n2cnnc2)c(C)n1-c1cccc(Cl)c1`, the inhibition is 13.2% (inactive).

As to `C=CCNC(=O)C1CC(=O)N(c2ccc(OCC(=O)Nc3ccc(OC)cc3)cc2)C1` (stereo not given), the inhibition is 5.59% (inactive).

Consider `Cc1cc2c(cc(C(=O)OCC(=O)NCc3cccs3)n2C(C)C)o1`, for which the inhibition is 20.7% (inactive).

For the compound `COc1ccc(C)cc1C(=O)CCC(=O)Nc1ccccc1N1CCOCC1`, the inhibition is 18.5% (inactive).

Take `CC(C)(C)c1ccc(-c2nnc(SCCC#N)n2C2CCCC2)cc1`: the inhibition was -5.13% (inactive).
